We go through 17 compounds from article PMC11062922 (Nature Chemical Biology, 2023).

What all share (set-up): species or system human, MV4-11 + K-562 + COLO205 + SK-N-BE2 + OVCAR-8
One experiment relates to ACAD11. The conditions noted are these: read-out: apparent Kd, n = 1.
For another experiment, the system named is ATR. To be noted: read-out: apparent Kd, n = 1.
For the next experiment, the system named is CDK5. To be noted: read-out: apparent Kd, compound concentrations: 100 nM and 1000 nM (sheet 'Samples'), n = 1.
The next experiment deals with FGFR1. The conditions noted are these: read-out: apparent Kd, n = 1.
In another experiment the test system is FRK. To be noted: read-out: apparent Kd, n = 1.
The next experiment deals with FYN. The conditions noted are these: read-out: apparent Kd, n = 1.
Another experiment has as its system IRAK4. To be noted: read-out: apparent Kd, n = 1.
A further experiment concerns JAK1. The conditions noted are these: read-out: apparent Kd, n = 1.
The next experiment concerns JAK2. To be noted: read-out: apparent Kd, n = 1.
A further experiment concerns MAP2K1. To be noted: read-out: apparent Kd, n = 1.
In another experiment the test system is MAP4K1. The conditions noted are these: read-out: apparent Kd; compound concentrations: 100 nM and 1000 nM (sheet 'Samples'), CATDS: 5.1468947283468203E-3; n = 1.
A further experiment relates to PIK3CA. The conditions noted are these: read-out: apparent Kd, n = 1.
The next experiment concerns PRKCB. To be noted: read-out: apparent Kd, n = 1.
Another experiment has as its system ULK3. To be noted: read-out: apparent Kd, n = 1.
In the next experiment the test system is NLK. The conditions noted are these: read-out: apparent Kd, n = 1.
The next experiment deals with T1, DJA1.
T1 construct: gene DNAJA1
The conditions noted are these: read-out: apparent Kd; compound concentrations:100 nM and 1000 nM (sheet 'Samples'); n = 1.

Another experiment deals with STK26. The conditions noted are these: read-out: apparent Kd; compound concentrations: 100 nM and 1000 nM (sheet 'Samples'), CATDS: 1.6966130459451799E-2; n = 1.
The next experiment deals with CDC7. To be noted: read-out: apparent Kd; compound concentrations: 100 nM and 1000 nM (sheet 'Samples'), CATDS: 4.51819013017992E-2; n = 1.
A further experiment deals with NQO2. To be noted: read-out: apparent Kd; compound concentrations: 100 nM and 1000 nM (sheet 'Samples'), CATDS: 2.8699790095599101E-2; n = 1.
[1] abbreviates: compound concentrations:100 nM and 1000 nM (sheet 'Samples').

Like-named read-outs stand apart in the source and are kept apart here.

`Cn1ncc2c(N)ncnc21` [SKF-18267]: the potency estimated from few doses with ACAD11 (compound concentrations: 100 nM and 1000 nM (sheet 'Samples'), CATDS: 4.0481268472205602E-3) was 1300 nM; in the experiment with ATR (compound concentrations: 100 nM and 1000 nM (sheet 'Samples'), CATDS: 6.4256483449106902E-3), 516 nM; in the experiment on CDK5 (CATDS: 4.5442394594478004E-3), 993 nM; with FGFR1 (compound concentrations: 100 nM and 1000 nM (sheet 'Samples'), CATDS: 4.74692919335207E-3), 905 nM; in the experiment with FRK (compound concentrations: 100 nM and 1000 nM (sheet 'Samples'), CATDS: 7.1234836872725703E-3), 436 nM; with FYN (compound concentrations: 100 nM and 1000 nM (sheet 'Samples'), CATDS: 7.0897882723323898E-3), 440 nM. Besides, the potency estimated from few doses is 1460 nM in the experiment on IRAK4 (compound concentrations: 100 nM and 1000 nM (sheet 'Samples'), CATDS: 3.8610933772381499E-3); 883 nM in the experiment with JAK1 (compound concentrations: 100 nM and 1000 nM (sheet 'Samples'), CATDS: 4.8033962123192799E-3); 1050 nM in the experiment on JAK2 (compound concentrations: 100 nM and 1000 nM (sheet 'Samples'), CATDS: 4.4372825621257503E-3); 1590 nM in the experiment with MAP2K1 (compound concentrations: 100 nM and 1000 nM (sheet 'Samples'), CATDS: 3.7479108323340499E-3); 769 nM in the experiment with MAP4K1; 53.3 nM in the experiment on PIK3CA (compound concentrations: 100 nM and 1000 nM (sheet 'Samples'), CATDS: 3.6748488763129201E-2). The potency estimated from few doses is 1610 nM in the experiment on PRKCB (compound concentrations: 100 nM and 1000 nM (sheet 'Samples'), CATDS: 3.7264433576920599E-3); 647 nM in the experiment with ULK3 (compound concentrations: 100 nM and 1000 nM (sheet 'Samples'), CATDS: 5.6428686263863704E-3).

Consider `Clc1cc(Cl)cc(Nc2ccnc(Nc3cc(Cl)cc(Cl)c3)n2)c1` [GSK175726A], for which the potency estimated from few doses is 267 nM in the experiment with ATR (compound concentrations: 100 nM and 1000 nM (sheet 'Samples'), CATDS: 1.4419933534352201E-2); 305 nM in the experiment on FRK (compound concentrations: 100 nM and 1000 nM (sheet 'Samples'), CATDS: 1.3675373024535401E-2); 150 nM in the experiment with FYN (compound concentrations: 100 nM and 1000 nM (sheet 'Samples'), CATDS: 1.87889991520305E-2); 131 nM in the experiment on JAK2 (compound concentrations: 100 nM and 1000 nM (sheet 'Samples'), CATDS: 2.01521439750539E-2).

`O=C1NC(=O)C(N2CCc3ccccc32)=C1c1ccccc1Cl` [SB-373598]: the potency estimated from few doses in the experiment on ATR (setting [1]) was 605 nM; with FGFR1 (setting [1]) it was 1250 nM; with FRK (setting [1]), 330 nM; in the experiment with FYN (setting [1]), 250 nM; with ULK3 (setting [1]), 1450 nM.

Turning to `Cc1ccc(Nc2ccnc(Nc3ccc4c(c3)CS(=O)(=O)C4)n2)cc1O.Cl` [GW579362A], the potency estimated from few doses in the experiment with CDK5 (CATDS: 3.4142296648309298E-2) was 844 nM; in the experiment on NLK (compound concentrations: 100 nM and 1000 nM (sheet 'Samples'), CATDS: 6.6652285634060698E-2) it was 208 nM; with ULK3 (compound concentrations: 100 nM and 1000 nM (sheet 'Samples'), CATDS: 3.7183394564858599E-2), 681 nM.

For `CCn1c(-c2nonc2N)nc2c(C#CC(C)(C)O)nc(OCCN)cc21.CCn1c(-c2nonc2N)nc2c(C#CC(C)(C)O)nc(OCCN)cc21.Cl.Cl` [GSK902056A], the potency estimated from few doses with PRKCB (setting [1]) was 1980 nM.

As for `Cc1ccc2c(-c3ccncc3)c(-c3ccc(F)cc3)nn2c1.Cl` [GW461484A], the figures for the potency estimated from few doses in the experiment on ATR (setting [1]), with FRK (setting [1]) and in the experiment on FYN (setting [1]) were 838 nM, 887 nM and 1170 nM, respectively.

As to `Cc1cccc(Nc2nc(N[C@H]3CCNC3)ncc2C(N)=O)c1.Cl` [GSK2197149A], the potency estimated from few doses with IRAK4 (setting [1]) is 1570 nM; in the experiment on JAK1 (setting [1]), 1240 nM; with PIK3CA (setting [1]) it was 110 nM.

As to `Cc1cc(-c2ccnc(Nc3cccc(C#N)c3)n2)cc(C)c1O` [GSK1440913A], the potency estimated from few doses in the experiment with ACAD11 (compound concentrations: 100 nM and 1000 nM (sheet 'Samples'), CATDS: 0.11808512095338899) was 425 nM.

As to `NC(=O)c1cc(-c2ccccc2)cc2c(C3CCNCC3)c[nH]c12` [GSK301362A], the potency estimated from few doses in the experiment on DJA1 was 1130 nM.

Regarding `COc1cc(Nc2nccc(-c3cnn4ncccc34)n2)cc(OC)c1` [GW801372X], the potency estimated from few doses in the experiment with STK26 is 2340 nM.

For `CNCc1ccc(-c2cc(-c3nc(-c4ccc(S(=O)(=O)C(C)C)cc4)cnc3N)on2)cc1` [VE-822], the potency estimated from few doses in the experiment on ACAD11 (setting [1]) was 321 nM; in the experiment on ATR (compound concentrations: 100 nM and 1000 nM (sheet 'Samples'), CATDS: 0.44999345055434797) it was 7.76 nM; in the experiment on MAP2K1 (setting [1]), 2120 nM.

Take `COc1cc(Nc2nccc(N3CCC(NC(=O)c4cccc(NC(C)=O)c4)C3)n2)cc(OC)c1OC` (centres unmarked) [GSK1379754A]: the potency estimated from few doses with ULK3 (compound concentrations: 100 nM and 1000 nM (sheet 'Samples'), CATDS: 9.2169068852455793E-2) was 1390 nM.

As for `O=C1N=C(NCc2cccs2)O/C1=C\c1ccc2ncccc2c1` [RO4624208-000], the potency estimated from few doses in the experiment with CDC7 is 2100 nM.

`c1ccc(-c2n[nH]cc2Nc2ccnc3ccccc23)nc1` [GW694077X]: the potency estimated from few doses is 1600 nM in the experiment on ACAD11 (compound concentrations: 100 nM and 1000 nM (sheet 'Samples'), CATDS: 2.4414312635225699E-2); 903 nM with NQO2; 212 nM with PIK3CA (compound concentrations: 100 nM and 1000 nM (sheet 'Samples'), CATDS: 4.8537913419409703E-2).

Turning to `CS(=O)(=O)Nc1ccc(-c2ccnc3[nH]ccc23)cc1` [GSK993273A], the potency estimated from few doses is 1040 nM in the experiment on ACAD11 (setting [1]) and 1720 nM in the experiment on MAP2K1 (setting [1]).

As for `CNc1cc(-c2ccc3c(N)n[nH]c3c2)nc(N)n1` [GSK2224810A], the results for the potency estimated from few doses in the experiment with ATR (setting [1]), in the experiment on NLK (setting [1]) and with PIK3CA (setting [1]) were 814 nM, 1610 nM and 245 nM, respectively.

For the compound `CN(C)CCNC(=O)Nc1ccc(N(C)c2ccnc(Nc3ccc(CS(C)(=O)=O)cc3)n2)cc1.Cl` [GW830900A], the potency estimated from few doses in the experiment with JAK2 (setting [1]) was 1050 nM.
